Screens: PubChem BioAssay, National Center for Advancing Translational Sciences (NCATS)
This is a sample that favours compounds with a hit; in the whole collection about 2.9% have one here.
DRV1 agonist = activates human resolvin D1 receptor GPR32; CHO-K1 GPR32 beta-arrestin PathHunter luminescence, 90 min; zero percent set by DMSO-only wells; activation, % at 76.9 µM; 48,000 compounds, 2.5% hits;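 active = activation of at least 60% and not above a set upper limit, about 1 call in 100 departs from these limits; inconclusive = activation of 40% to 60%, or above that upper limit; inactive = activation under 40%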
Target sequence (O75388 whole entry, looked up): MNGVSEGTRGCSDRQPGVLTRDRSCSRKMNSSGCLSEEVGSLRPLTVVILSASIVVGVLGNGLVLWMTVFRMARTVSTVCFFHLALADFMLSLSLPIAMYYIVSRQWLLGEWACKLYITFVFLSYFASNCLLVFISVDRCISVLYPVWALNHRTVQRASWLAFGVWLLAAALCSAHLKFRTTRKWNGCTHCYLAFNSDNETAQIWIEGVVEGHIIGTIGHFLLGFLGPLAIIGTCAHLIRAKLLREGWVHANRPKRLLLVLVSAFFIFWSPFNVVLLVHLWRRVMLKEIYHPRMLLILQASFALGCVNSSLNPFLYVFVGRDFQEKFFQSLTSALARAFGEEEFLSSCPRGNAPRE
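Cells are plated overnight, treated with compounds in DMSO for 90 minutes at 37 °C, and developed with PathHunter detection reagent for 1 hour before luminescence is read; signal reflects beta-arrestin binding to GPR32 in engineered CHO-K1 cells.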
FH mod = Identification of activators of human fumarate hydratase by quantitative high-throughput screening; Potency, µM (highest dose often 79.9 µM), usual class: inhibitors; Fumarate hydratase, mitochondrial (Homo sapiens), P07954; FH coupled MDH/diaphorase resazurin fluorescence, 15 min; 54,000 compounds, 0.22% hits; also: the screen sought activators but most active calls are inhibition curves; nearly all actives have a fitted effect of over 45% in size
OvCa metastasis = inhibitors of ovarian cancer cell adhesion and invasion in omental model. SKOV3ip1-GFP adhesion/invasion on 3D omental model, fluorescence. Potency, µM (series often up to 45.8 µM), most hits filed as inhibitors. 46,000 compounds, 0.1% hits. AID 1963576; also: nearly all actives have a fitted effect of over 65% in size
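Adhesion/invasion was scored as fixed GFP-labeled SKOV3ip1 cell counts (488/509 nm), normalized to DMSO and tomatine controls. Cancer cells in serum-free medium, with four compound doses (0.36-46 umol/L), sat 2 hr at RT then 16 hr at 37 C on a 48 hr fibroblast/mesothelial/ECM culture.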
GALC G270D act = raises human GALC G270D mutant activity in cells. 45,000 compounds, 0.1% hits. Potency, µM (highest dose often 57.5 µM), most hits filed as activators. AID 1159614. P54803. 145M-Twi-hGALC-G270D cells (Twitcher mouse brain line with human GALC G270D), HMU-beta-Gal fluorescence, 48 h; also: nearly all actives have a fitted effect of over 65% in size
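Fluorogenic HMU-b-Gal hydrolysis (0.1 mM final, pH 5.2 citrate-phosphate with 1 mg/mL sodium taurocholate; carbonate stop buffer) measures mutant GALC activity after compound treatment of live 145M-Twi Twitcher brain cells stably carrying human GALC-G270D, with wild-type GALC line alongside; activation sought.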
Each line names hits and unclear results; the compound was inactive in the other large screens; ! = a repeat was not active. Unless noted, calls follow the shape of the dose curve; as a rule, active = well fitted curve in the direction sought with a large enough effect; inconclusive = small, poorly fitted or top-dose-only effect, or another doubt; inactive = no such curve, though single readings can be large; an effect the other way counts as inactive or inconclusive.

OC1C=C2C3CN(Cc4cc5c(cc43)OCO5)C2CC1O (configuration not stated)	none (no result: DRV1 agonist, OvCa metastasis, GALC G270D act)
CCOC(=O)N1CCN(C(=O)Cn2sc3nc(C)cc(C)c3c2=O)CC1	none (no result: DRV1 agonist, OvCa metastasis, GALC G270D act)
CCN(CC)CCOc1ccccc1C(=O)CCc1ccccc1	DRV1 agonist 107 (no result: OvCa metastasis)
N#Cc1cccc(-c2c[nH]c3ncnc(N4CCOCC4)c23)c1	none (no result: DRV1 agonist, OvCa metastasis, GALC G270D act)
Cc1ccccc1CCNC(=O)c1cc2ccccn2n1	none (no result: FH mod, GALC G270D act)
C/C=C/C=C/C=C/C(=O)OC1C=C(C=O)C(O)(C(=O)O)C2(C)CCCC(C)(C)C12 (configuration not stated)	none (no result: DRV1 agonist, OvCa metastasis, GALC G270D act)
CCCNCC(O)COc1ccccc1C(=O)CCc1ccccc1 (configuration not stated)	DRV1 agonist 87!
O=c1nc(-c2ccccn2)sc2ccccc12	none (no result: DRV1 agonist, OvCa metastasis, GALC G270D act)
Cc1ccc(CN2CCCn3nc(C(=O)NCCc4ccc(Cl)cc4)cc3C2=O)cc1	DRV1 agonist 115
COc1ccc(C)c2sc(N3CCN(C(=O)c4cccc(F)c4)CC3)nc12	none
Cc1ccc(S(=O)(=O)NCCc2csc(-c3ccc(Cl)cc3)n2)cc1	DRV1 agonist inconclusive, FH mod inconclusive
OC1(c2ccc(Cl)c(C(F)(F)F)c2)CCN(CCCC(c2ccc(F)cc2)c2ccc(F)cc2)CC1	DRV1 agonist 64 (no result: OvCa metastasis)
CN1CCC(c2c(O)cc(O)c3c(=O)cc(-c4ccccc4Cl)oc23)C1CO (configuration not stated)	none (no result: DRV1 agonist, OvCa metastasis, GALC G270D act)
CC/C(C)=C/C(=O)OC1C(OC2(C)CCC3C(C4C(C)CCC42)C3(C)C)OC(C)C(O)C1O (configuration not stated)	none (no result: DRV1 agonist, OvCa metastasis, GALC G270D act)
Cc1ccc(Cl)c(Nc2ccccc2C(=O)O)c1Cl	DRV1 agonist 103!, FH mod inconclusive (no result: OvCa metastasis)
CCc1ccccc1S(=O)(=O)Cc1ccc(C(=O)NCc2ccc(Cl)cc2)o1	DRV1 agonist inconclusive
O=C(NCCc1ccccc1)c1ccc2c(c1)N(Cc1ccc(F)cc1Cl)C(=O)CS2	DRV1 agonist 108
Cc1ccc(C)c(S(=O)(=O)NCCc2csc(-c3ccc(Cl)cc3)n2)c1	DRV1 agonist 74, FH mod inconclusive
COc1ccccc1Oc1c(NS(=O)(=O)c2ccc(C)cn2)nc(-c2ccncc2)nc1OC	none (no result: DRV1 agonist, OvCa metastasis, GALC G270D act)
CCc1ccccc1S(=O)(=O)Cc1ccc(C(=O)NCCc2ccc(Cl)cc2)o1	DRV1 agonist 66, FH mod inconclusive
CCCCS(=O)(=O)Nc1ncnc(OCCOc2ncc(Br)cn2)c1-c1ccc(Br)cc1	none (no result: DRV1 agonist, OvCa metastasis, GALC G270D act)
COc1ccc(CCNC(=O)c2cc3c(-c4ccc(OC)c(OC)c4)nn(C)c3s2)cc1OC	FH mod 32µM
CSC(Cc1ccc(Cl)cc1)C(=O)Nc1ccc(Cl)cc1C(=O)O (configuration not stated)	none (no result: DRV1 agonist, OvCa metastasis, GALC G270D act)
O=S(=O)(NCCc1csc(-c2ccc(F)cc2)n1)c1ccc(Cl)cc1	DRV1 agonist 64, FH mod inconclusive
O=C(CC1(O)C(=O)N(CCc2ccccc2)c2ccc(Br)cc21)c1ccccc1 (configuration not stated)	DRV1 agonist 60
CC(=O)Nc1nc2n(n1)C(c1ccc(F)cc1)C=C(c1ccc(Cl)cc1)N2 (configuration not stated)	none
COc1ccc(OC)c(C(=O)CC2(O)C(=O)N(Cc3ccccc3C)c3ccccc32)c1 (configuration not stated)	FH mod inconclusive
O=S(=O)(Nc1nc2n(n1)C(c1ccc(F)cc1)C=C(c1ccc(Cl)cc1)N2)c1ccccc1 (configuration not stated)	DRV1 agonist 95
CCOc1ccc(S(=O)(=O)NCCc2csc(-c3ccc(Cl)cc3)n2)cc1	DRV1 agonist 69, FH mod inconclusive
CN(C)C(=O)C(CCN1CCC(O)(c2ccc(Cl)cc2)CC1)(c1ccccc1)c1ccccc1	none
COc1cc(N)c(Cl)cc1C(=O)NC1CCN(CCCOc2ccc(F)cc2)CC1OC (configuration not stated)	DRV1 agonist 64 (no result: OvCa metastasis)
CN(C)CCCCCCNC(=O)c1cccc(-c2cc(O)c3ncccc3c2)c1	none (no result: DRV1 agonist, OvCa metastasis, GALC G270D act)
Cc1ccccc1CN1C(=O)C(O)(CC(=O)c2cccc(Br)c2)c2ccccc21 (configuration not stated)	FH mod 32µM
CCc1ccc(C2=C(C)C(N3CCC(C(=O)NCc4ccccc4)CC3)=NS2(=O)=O)cc1	DRV1 agonist 65
CN1CC[C@@H](c2c(O)cc(O)c3c(=O)cc(-c4ccccc4Cl)oc23)[C@@H](O)C1	none (no result: DRV1 agonist, GALC G270D act)
COc1cc2nc(Nc3ccc(C)c(C)c3)nc(N)c2cc1OC	DRV1 agonist 83, OvCa metastasis inconclusive
CC1=CC(=O)c2ccccc2C1=O	DRV1 agonist 62, FH mod inconclusive, OvCa metastasis inconclusive
CC/C=C\CC1C(=O)CCC1CC(=O)OC (configuration not stated)	none (no result: DRV1 agonist, OvCa metastasis, GALC G270D act)
Cc1ccc(CCNC(=O)c2cc3ccccn3n2)cc1	DRV1 agonist 111 (no result: FH mod, GALC G270D act)
CC1(C)CC2C3=CCC4[C@@]5(C)CC[C@H](OC6OCC(O)C(OC7OC(CO)C(O)C(O)C7O)C6O)C(C)(C)C5CC[C@@]4(C)[C@]3(C)C[C@H](O)[C@@]2(CO)[C@H](OC(=O)c2ccccc2)C1 (some centres not stated)	none (no result: DRV1 agonist, OvCa metastasis, GALC G270D act)
COC(=O)N[C@H](C(=O)N1[C@@H]2CC[C@@H](C2)[C@H]1c1nc2ccc(-c3ccc4c(c3)C(F)(F)c3cc(-c5cnc([C@@H]6CCC7(CC7)N6C(=O)[C@@H](NC(=O)OC)C(C)C)[nH]5)ccc3-4)cc2[nH]1)C(C)C	none (no result: DRV1 agonist, OvCa metastasis, GALC G270D act)
COc1cc2nc(Nc3cccc(C)c3)nc(N)c2cc1OC	OvCa metastasis inconclusive
O=C(NCCc1ccc(Cl)cc1)c1ccc2c(c1)N(Cc1ccc(F)cc1Cl)C(=O)CS2	none
CCN(CC)CCCNC(=O)c1ccc2c(c1)NC(=O)C(CS(=O)(=O)Cc1cccc(Br)c1)N2 (configuration not stated)	GALC G270D act 35µM
O=S(=O)(Nc1nc2n(n1)C(c1ccc(F)cc1)C=C(c1ccccc1)N2)c1ccccc1 (configuration not stated)	DRV1 agonist 96
O=S(=O)(NCCc1csc(-c2cccc(F)c2)n1)c1cc(F)ccc1F	none
COc1ccc(-c2cc3onc(-c4ccncc4)c3c(=O)n2C)cc1	none (no result: DRV1 agonist, OvCa metastasis, GALC G270D act)
Cc1ccc(S(=O)(=O)Nc2nc3n(n2)C(c2ccccc2Cl)C=C(c2ccccc2)N3)cc1 (configuration not stated)	DRV1 agonist inconclusive
Cc1ccc(S(=O)(=O)NCCc2csc(-c3cccc(F)c3)n2)cc1	DRV1 agonist 80, FH mod inconclusive
C[C@@H](c1nc(-c2ccc(C#N)cc2)cs1)[C@](O)(Cn1cncn1)c1cc(F)ccc1F	none (no result: DRV1 agonist, OvCa metastasis, GALC G270D act)
COc1ccc(S(=O)(=O)NCCc2csc(-c3ccc(F)cc3)n2)cc1	DRV1 agonist 60
CNS(=O)(=O)c1ccc2c(c1)/C(=C/c1[nH]c3c(c1CCCN1CCN(C)CC1)CCCC3)C(=O)N2	none (no result: DRV1 agonist, OvCa metastasis, GALC G270D act)
